These results are taken from the supplement of paper PMC7411054.

Common to all, as to details: treatment time: 24 h
In test [1] the test system is A549-ACTB-RAB5A. The experiment in a line: lowest phenotypically active concentration; higher = less potent. An outline of the steps:
(§1)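 Cells from fifteen gene-edited reporter lines (A549, HepG2 and WPMY1) were treated for 24 h at 0.3, 1, 3 or 9 µM and imaged live, four wells per condition. Features were normalised per well to solvent control wells. A condition deviated if ≥3 of 4 wells passed the 95th percentile of control Euclidean distances and was reproducible if its median replicate Pearson correlation beat the 95th percentile of non-replicates; phenotypic activity needed both.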

The test system of test [2] is A549-CANX-COX4. The test is described as above. An outline of the steps: as §1
Test [3] deals with A549-GM130-SQSTM1. The description is as above. In a few lines: as §1
Test [4] concerns A549-TP53BP1-CLTA. The description is as above. In a few lines: as §1
The subject of test [5] is A549-TUBA1B-RELA. Described as above. In a few lines: as §1
The subject of test [6] is HepG2-GM130-SQSTM1. The description is as above. An outline of the steps:
as §1

Test [7] relates to A549-ACTB-RAB5A. Nature of the test: phenotypically active (imaging signature differs from DMSO and reproducible) at any of 0.3-9 uM (binary (1 = active, 0 = inactive)); higher = active. In a few lines: as §1
The test system of test [8] is A549-CANX-COX4. Described as above. In a few lines:
as §1

Test [9] deals with A549-GM130-SQSTM1. The description is as above. An outline of the steps: as §1
In test [10] the test system is A549-TP53BP1-CLTA. Described as above. An outline of the steps: as §1
Test [11] relates to A549-TUBA1B-RELA. Described as above. In a few lines:
as §1

Another test deals with HepG2-ACTB-RAB5A. The test is described as above. An outline of the steps: as §1
Another test relates to HepG2-CANX-COX4. The test is described as above. In a few lines:
as §1

The subject of test [12] is HepG2-GM130-SQSTM1. Described as above. In a few lines:
as §1

The subject of another test is HepG2-TP53BP1-CLTA. The test is described as above. An outline of the steps:
as §1

The test system of the next test is HepG2-TUBA1B-RELA. Described as above. In a few lines:
as §1

For a further test, the system named is WPMY1-CANX-COX4. The description is as above. In a few lines:
as §1

Another test deals with WPMY1-GM130-SQSTM1. The description is as above. An outline of the steps: as §1
In the next test the test system is WPMY1-TP53BP1-CLTA. The description is as above. In a few lines: as §1
In a further test the test system is WPMY1-TUBA1B-RELA. Described as above. In a few lines:
as §1

Counter-ions that a name gives are not always drawn. Some results are limits rather than exact numbers.

For the compound `Cc1ccc(C(=O)N(CCCN)[C@@H](c2nc3cc(Cl)ccc3c(=O)n2Cc2ccccc2)C(C)C)cc1` [Ispinesib], the “lowest phenotypically active concentration” value with A549-ACTB-RAB5A [1], with A549-CANX-COX4 [2], in the test with A549-GM130-SQSTM1 [3], with A549-TP53BP1-CLTA [4], in the test on A549-TUBA1B-RELA [5] and in the test with HepG2-GM130-SQSTM1 [6] was at most 0.3 µM in each case. For the same compound, the phenotypically active in the test on A549-ACTB-RAB5A [7], in the test on A549-CANX-COX4 [8], with A549-GM130-SQSTM1 [9], in the test with A549-TP53BP1-CLTA [10], in the test on A549-TUBA1B-RELA [11] and in the test on HepG2-ACTB-RAB5A was 1 (active) in each case. For the same compound, the phenotypically active in the test with HepG2-CANX-COX4, in the test on HepG2-GM130-SQSTM1 [12], in the test with HepG2-TP53BP1-CLTA, in the test with HepG2-TUBA1B-RELA, in the test with WPMY1-CANX-COX4 and with WPMY1-GM130-SQSTM1 was 1 (active) in each case. Besides, the phenotypically active with WPMY1-TP53BP1-CLTA and in the test with WPMY1-TUBA1B-RELA was 1 (active) throughout.
Consider `O=C(Nc1cccc(Cl)c1)Nc1ncc(CCNc2ncnc3ccsc23)s1` [SNS 314 mesylate], for which the “lowest phenotypically active concentration” value in the test with A549-ACTB-RAB5A [1], with A549-CANX-COX4 [2], in the test on A549-GM130-SQSTM1 [3], in the test with A549-TP53BP1-CLTA [4], in the test with A549-TUBA1B-RELA [5] and in the test on HepG2-GM130-SQSTM1 [6] was at most 0.3 µM throughout. Further, the phenotypically active with A549-ACTB-RAB5A [7], in the test on A549-CANX-COX4 [8], with A549-GM130-SQSTM1 [9], with A549-TP53BP1-CLTA [10], with A549-TUBA1B-RELA [11] and with HepG2-ACTB-RAB5A was 1 (active) throughout. The phenotypically active in the test on HepG2-CANX-COX4, in the test on HepG2-GM130-SQSTM1 [12], in the test with HepG2-TP53BP1-CLTA, with HepG2-TUBA1B-RELA, in the test on WPMY1-CANX-COX4 and with WPMY1-GM130-SQSTM1 was 1 (active) in each case. Besides, the phenotypically active with WPMY1-TP53BP1-CLTA and in the test with WPMY1-TUBA1B-RELA was 1 (active) each time.
On to `COc1ccc(-c2ccc3ncc4c(c3c2)n(-c2ccc(N3CCNCC3)c(C(F)(F)F)c2)c(=O)n4C)cn1`, for which the “lowest phenotypically active concentration” value in the test on A549-ACTB-RAB5A [1], in the test on A549-CANX-COX4 [2], in the test on A549-GM130-SQSTM1 [3], with A549-TP53BP1-CLTA [4], in the test on A549-TUBA1B-RELA [5] and in the test with HepG2-GM130-SQSTM1 [6] was at most 0.3 µM in each case. The phenotypically active in the test with A549-ACTB-RAB5A [7], with A549-CANX-COX4 [8], with A549-GM130-SQSTM1 [9], with A549-TP53BP1-CLTA [10], in the test on A549-TUBA1B-RELA [11] and with HepG2-ACTB-RAB5A was 1 (active) throughout. Further, the phenotypically active in the test with HepG2-CANX-COX4, in the test with HepG2-GM130-SQSTM1 [12], with HepG2-TP53BP1-CLTA, in the test on HepG2-TUBA1B-RELA, in the test with WPMY1-CANX-COX4 and with WPMY1-GM130-SQSTM1 was 1 (active) throughout. The phenotypically active with WPMY1-TP53BP1-CLTA and with WPMY1-TUBA1B-RELA was 1 (active) throughout.
`COc1ccc(N(C)c2nc(C)nc3ccccc23)cc1` [MPC 6827 hydrochloride]: the “lowest phenotypically active concentration” value in the test with A549-ACTB-RAB5A [1] is at most 0.3 µM; in the test on A549-CANX-COX4 [2] it was at most 0.3 µM; in the test with A549-GM130-SQSTM1 [3], at most 0.3 µM; in the test on A549-TP53BP1-CLTA [4], 1 µM; with A549-TUBA1B-RELA [5], at most 0.3 µM; in the test with HepG2-GM130-SQSTM1 [6], at most 0.3 µM. Further, the phenotypically active in the test on A549-ACTB-RAB5A [7], with A549-CANX-COX4 [8], with A549-GM130-SQSTM1 [9], in the test with A549-TP53BP1-CLTA [10], in the test on A549-TUBA1B-RELA [11] and with HepG2-ACTB-RAB5A was 1 (active) throughout. Moreover, the phenotypically active in the test with HepG2-CANX-COX4, in the test with HepG2-GM130-SQSTM1 [12], in the test with HepG2-TP53BP1-CLTA, in the test on HepG2-TUBA1B-RELA, with WPMY1-CANX-COX4 and in the test with WPMY1-GM130-SQSTM1 was 1 (active) throughout. Moreover, the phenotypically active with WPMY1-TP53BP1-CLTA and in the test with WPMY1-TUBA1B-RELA was 1 (active) each time.
Turning to `CN(C)c1ccc(C(=O)NCCCCCCC(=O)NO)cc1`, the “lowest phenotypically active concentration” value in the test on A549-ACTB-RAB5A [1] was at most 0.3 µM; in the test on A549-CANX-COX4 [2], at most 0.3 µM; with A549-GM130-SQSTM1 [3], 1 µM; in the test on A549-TP53BP1-CLTA [4] it was at most 0.3 µM; with A549-TUBA1B-RELA [5], at most 0.3 µM; in the test on HepG2-GM130-SQSTM1 [6] it was 1 µM. The phenotypically active in the test with A549-ACTB-RAB5A [7], with A549-CANX-COX4 [8], with A549-GM130-SQSTM1 [9], in the test with A549-TP53BP1-CLTA [10], with A549-TUBA1B-RELA [11] and with HepG2-ACTB-RAB5A was 1 (active) throughout. In addition, the phenotypically active with HepG2-CANX-COX4, in the test with HepG2-GM130-SQSTM1 [12], in the test on HepG2-TP53BP1-CLTA, with HepG2-TUBA1B-RELA, in the test on WPMY1-CANX-COX4 and with WPMY1-GM130-SQSTM1 was 1 (active) throughout. Also, the phenotypically active with WPMY1-TP53BP1-CLTA and with WPMY1-TUBA1B-RELA was 1 (active) throughout.
